Bioassay records as filed in PubChem.
PfM18AAP inh = PfM18AAP enzyme inhibition. inhibition, % at 7.35 µM. AID 1822. hit rate 1.2% among 290,000. recombinant PfM18AAP, H-Glu-NHMec fluorogenic cleavage;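 active means inhibition above the campaign mean inhibition over all tested compounds plus 3 SD, cut at about 28% in these data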;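 further: 0% = plate median of test compound wells and 100% = 2 mM ZnCl2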
HIF act = HIF pathway transcriptional activation | U2OS HRE-luciferase reporter, luminescence; normalized: DMSO 0%, desferrioxamine 100% | activation, % at 7.5 µM (by protocol) | hit rate 0.32% among 300,000;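 active means mean activation of at least 10% of the iron chelator positive control signal, with at least half of replicates also reaching 10%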
ALR inh = human ALR oxidase inhibition via reduced H2O2; hit rate 3.8% among 290,000; purified ALR, DTT oxidation, H2O2 HRP-luminol luminescence; P55789; inhibition, % (no concentration beside the values);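 active means mean replicate inhibition above about 79%, with every replicate also reaching it, limit read from the data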
Target sequence (P55789 whole entry, looked up): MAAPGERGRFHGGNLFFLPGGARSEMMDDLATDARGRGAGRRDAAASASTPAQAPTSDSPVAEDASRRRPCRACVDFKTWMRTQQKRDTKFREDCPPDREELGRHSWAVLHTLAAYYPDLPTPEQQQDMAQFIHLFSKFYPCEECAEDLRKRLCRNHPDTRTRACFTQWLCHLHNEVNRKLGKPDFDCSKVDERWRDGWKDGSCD
SUMO Mot1 rescue = SUMOylation pathway inhibition by Mot1-301 growth rescue | S. cerevisiae Mot1-301 growth rescue, ATP luminescence, 38.5C; percent above DMSO median, 100 means doubled | hit rate 1% among 320,000 | growth rescue, % at 18.8 µM;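 active means every valid replicate shows activation above 250% relative to neutral control wells; inactive means the rest, any valid replicate at or below 250%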;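 further: OY570 slx delta 5 strain wells were the positive control but not used for scaling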
* = called active by the depositor; x = no result given. An excerpt weighted towards active compounds, which were near 5.3% of everything screened.

SMILES	PfM18AAP inh	HIF act	ALR inh	SUMO Mot1 rescue
CCCc1ccc(-c2c(C)sc(N)c2C#N)cc1	19.8	-20.5	91.7*	34.9
O=C(CSc1ccc(C(F)(F)F)cc1[N+](=O)[O-])Nc1ccc2ccccc2c1	-8.3	0.6	99.1*	9.6
O=[N+]([O-])c1ccc(Nc2ccccc2O)c2nonc12	-0.4	0.3	99.0*	-3.3
CCN(Cc1ccc(OC)c(F)c1)C(=O)C1CCCO1 (configuration not stated)	-4.1	0.0	-2.8	223.5
O=Cc1cn(-c2ccccc2)nc1-c1ccc(F)cc1	-0.8	0.5	-5.9	-10.6
CSc1nc(O)c(C(c2ccc(C)cc2)c2c(O)nc(SC)[nH]c2=O)c(=O)[nH]1	-8.0	2.7	89.2*	31.2
C/C(=N\NC(=O)c1cc(C)oc1C)c1ccc(N2CCOCC2)cc1	-1.6	1.2	82.6*	16.3
CSc1nnc(N2C(=O)C(O)=C(C(=O)c3ccco3)C2c2cccc(Cl)c2)s1 (configuration not stated)	8.6	0.9	87.1*	-21.6
COc1ccc(-n2c(O)c(/C=N/NS(=O)(=O)c3ccc(C)c([N+](=O)[O-])c3)c3ccccc3c2=O)cc1OC	11.0	0.1	97.5*	-5.1
COc1ccc(C(C(=O)NC2CCCCC2)N(C(=O)CCl)c2ccc(Cl)cc2)cc1 (configuration not stated)	-5.8	-0.4	-3.9	86.0
Cc1[nH]c2ccc(C(=O)OC(C)C(=O)NC3(C#N)CCCCC3)cc2c1C (configuration not stated)	x	-0.2	52.7	8.6
COc1ccc(N=c2oc3cc(O)ccc3cc2C(=O)NCC2CCCO2)cc1 (configuration not stated)	-6.8	1.1	-21.1	4.2
CC[C@H](C)Cc1cn([C@@H](CCCN=C(N)N)C(=O)NCCCCCCCCCCC(=O)N2CCNCC2)nn1	x	-4.0	-5.2	-3.0
CCNc1nc(NCC)nc(N/N=C/c2cc(OC)c(OC)c(OC)c2)n1	-17.6	0.1	7.5	-7.9
COc1ccc(S(=O)(=O)Cc2ccc(C(=O)N3CCN(C4CCCCC4)CC3)o2)cc1	-6.8	x	91.7*	233.4
C/C(=N\NC(=O)COc1ccc(C#N)cc1)c1ccccc1OC(F)F	2.7	x	3.9	-10.4
O=C(N/N=C/c1ccccn1)c1ccc(Cl)cc1	8.4	11.7*	1.4	-23.6
CCOCCn1c(CN2CCc3ccccc3C2)nc2c1c(=O)n(C)c(=O)n2C	-0.7	-0.7	-15.6	-18.9
COCC(=O)Nc1nc(-c2ccc([N+](=O)[O-])cc2)cs1	1.4	1.5	97.5*	146.3
COc1cc(NC(=O)c2cccnc2)ccc1-c1cc2ccccc2oc1=O	6.9	-1.1	0.2	17.3
CC1CCCN(c2ccc(N)cc2C(N)=O)C1 (configuration not stated)	7.8	-0.6	98.3*	276.8
COc1ccc(CNc2nc3ccccc3n2CCN2CCCCC2)cc1	1.3	-0.1	96.8*	-8.0
COc1ccc2c(c1OC)C(=O)N1N=C(c3ccc(-c4ccccc4)cc3)CC21 (configuration not stated)	3.2	-0.1	x	-14.3
OC[C@H]1O[C@@H](Oc2cc(O)cc(/C=C/c3ccc(O)cc3)c2)[C@H](O)[C@@H](O)[C@@H]1O	39.6*	0.1	98.8*	13.0
COc1cccc(C2C=C(c3ccc(Br)s3)Nc3ncnn32)c1OC (configuration not stated)	32.0*	0.0	0.6	x
SMILES	PfM18AAP inh	HIF act	ALR inh	SUMO Mot1 rescue
CCCCNC(=O)C1CCN(c2nc(OC)nc(OC)n2)CC1	-2.2	0.2	-3.0	9.1
Cc1ccc(NC(=O)Cn2c(C)cc(C)c(C#N)c2=O)c(Cl)c1	-0.8	-0.3	-5.7	93.5
COc1ccc(CNC(=O)Nc2cccs2)cc1OC	-6.9	-0.5	4.7	3.0
O=C(CCc1ccccc1)NC(c1cccs1)c1cc(Cl)c2cccnc2c1O (configuration not stated)	10.6	101.7*	x	x
COc1ccc(C(C[N+](=O)[O-])c2c(C)[nH]c3ccccc23)cc1OC (configuration not stated)	20.1	0.3	-17.4	65.0
Cc1ccccc1CN1C2=NCCCN2c2ccccc21	-0.2	-0.2	-9.4	-20.0
O=[N+]([O-])c1ccccc1N=Nc1ccc(O)cc1	x	1.3	80.2*	34.5
